Our source for the Potency and outcome values is PubChem BioAssay (NCATS).

Results filed as inconclusive are left out. Activity calls are given as the source filed them. Unless noted, calls follow the shape of the dose curve; as a rule, active = well fitted curve in the direction sought with a large enough effect; inconclusive = small, poorly fitted or top-dose-only effect, or another doubt; inactive = no such curve, though single readings can be large; an effect the other way counts as inactive or inconclusive.

Test [1] in a line: S16 Schwann cell viability assay (CellTiter-Glo assay) (AID 624031). Also: nearly all actives have a fitted effect of over 70% in size. Also: potency is read from the fitted curve at half-maximal effect. An outline of the steps: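 Native S16 Schwann cells (rat), serum-containing medium, overnight attachment then 24 h drug exposure at 37 °C/5% CO2. CellTiter-Glo ATP signal; normalized to cell-free and vehicle wells.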
For orientation: In ATP-based viability assays light output follows the ATP content of the culture.

Test [2] is described as follows: S16 Schwann cell PMP22 intronic element firefly luciferase assay (AID 624032). Also: nearly all actives have a fitted effect of over 30% in size. Also: potency is read from the fitted curve at half-maximal effect. An outline of the steps: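 Rat S16 Schwann cells stably carrying a PMP22 intronic element-driven Fluc reporter were seeded overnight, then exposed to compounds for 24 h at 37 °C. Luminescence was normalized to PTC124 (positive control) and DMSO (0% activity).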
The nature of test [3]: S16 Schwann cell PMP22 intronic element beta-lactamase assay (AID 624044; calls by dose curve; also: nearly all actives have a fitted effect of over 15% in size; also: potency is read from the fitted curve at half-maximal effect). Summed up: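 Rat S16 Schwann cells with beta-Lac driven by a PMP22 intronic element, compound-treated 24 h at 37 °C. LiveBLAzer FRET B/G read: 460 nm normalized to potassium clavulanate vs DMSO; 535 nm FRET as viability; concentration-effect curves classified.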
Test [4] is described as follows: qHTS of Trypanosoma Brucei Inhibitors: LOPAC Validation (AID 624147). An outline of the steps:
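In this concentration-response screen, enzyme-free wells defined baseline while DMSO plates tracked drift. Each reaction combined TbPYK, substrate, compound and 130 uM ADP for 45 min at room temperature. Kinase-Glo Plus luminescence gave the signal.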

Test [5] addresses Glucagon-like peptide 1 receptor (Homo sapiens) (UniProt P43220). Briefly: qHTS of GLP-1 Receptor Agonists: LOPAC Validation (AID 624148).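 Also: higher luminescence signal means agonism.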 Summed up:
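HEK293 cells stably co-expressing a cAMP-responsive luciferase reporter and a hypersensitive GLP-1R were plated 12 h at 37 °C and exposed to compounds for 4-6 hr at 37 °C, 5% CO2. Luminescence was read 12 min after adding detection reagent.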

Test [6] is described as follows: qHTS of Nrf2 Activators: LOPAC Validation (AID 624149). Summed up: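 AREc32_Fluc cells, 1000/well in OPTI-MEM with 5% FBS, grown overnight, then exposed to compounds for 24 hr at 37 deg C, 5% CO2. ARE-driven firefly luciferase read by Steady-Glo luminescence after 30 min at RT.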
For orientation: qHTS replaces the single test concentration by a dilution series.

The nature of test [7]: HTS Assay for Allosteric Antagonists of the Human D2 Dopamine Receptor: Hit Validation in HTRF (AID 624455).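 Also: stable D1 dopamine receptor cell line scored for blocking the D1 response.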 Summed up:
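Hit validation in cells stably expressing the D1 dopamine receptor, run in HTRF format. Compounds were tested for their ability to inhibit the D1-mediated response.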

Test [8] concerns the target Glutaminase kidney isoform, mitochondrial (Homo sapiens) (UniProt O94925). Briefly: qHTS for Inhibitors of Glutaminase (GLS): LOPAC Validation (AID 624146). Also: nearly all actives have a fitted effect of over 60% in size. Also: potency is read from the fitted curve at half-maximal effect. An outline of the steps:
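Glutamate formation by hKGA was monitored fluorometrically using coupled glutamate oxidase, HRP and Amplex Red. Substrate was added as 1 mM L-glutamine solution; incubation was 30 min at RT after an initial read.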

Test [9] in a line: Cytotoxicity counterscreen for NFkB agonists and antagonists (AID 624476).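 Also: potency is read from the fitted curve at half-maximal effect; cells exposed to compound for 48 hours.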 On the technique in general: The purpose of a counterscreen is to sort out artefacts and off-target activity.
Test [10] is described as follows: qHTS Assay for Identification of Small Molecule Agonists for NFkB Signaling Pathway. (AID 624478). An outline of the steps:
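NFkB-bla ME-180 cells carry a beta-lactamase reporter. They received compound plus TNF alpha at 10 pM final (its EC50) for 5 h at 37 C. Reporter activity was read as 460/530 nm emission ratio after 2 h LiveBLAzer substrate loading.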

Chain of Glucagon-like peptide 1 receptor (Homo sapiens) (P43220 whole entry, looked up): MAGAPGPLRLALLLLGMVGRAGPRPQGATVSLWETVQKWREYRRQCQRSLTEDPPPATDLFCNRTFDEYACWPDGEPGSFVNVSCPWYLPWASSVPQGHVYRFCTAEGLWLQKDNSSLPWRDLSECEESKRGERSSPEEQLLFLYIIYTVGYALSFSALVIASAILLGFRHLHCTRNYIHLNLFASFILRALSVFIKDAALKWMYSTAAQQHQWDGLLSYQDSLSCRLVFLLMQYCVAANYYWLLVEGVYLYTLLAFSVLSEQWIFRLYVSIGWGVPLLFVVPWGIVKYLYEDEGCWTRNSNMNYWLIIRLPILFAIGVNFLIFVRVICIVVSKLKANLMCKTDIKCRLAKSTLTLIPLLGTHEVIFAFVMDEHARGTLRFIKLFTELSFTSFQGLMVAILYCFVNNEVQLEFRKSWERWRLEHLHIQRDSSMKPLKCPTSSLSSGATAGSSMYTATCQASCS
Chain of Glutaminase kidney isoform, mitochondrial (Homo sapiens) (O94925 whole entry, looked up, canonical isoform): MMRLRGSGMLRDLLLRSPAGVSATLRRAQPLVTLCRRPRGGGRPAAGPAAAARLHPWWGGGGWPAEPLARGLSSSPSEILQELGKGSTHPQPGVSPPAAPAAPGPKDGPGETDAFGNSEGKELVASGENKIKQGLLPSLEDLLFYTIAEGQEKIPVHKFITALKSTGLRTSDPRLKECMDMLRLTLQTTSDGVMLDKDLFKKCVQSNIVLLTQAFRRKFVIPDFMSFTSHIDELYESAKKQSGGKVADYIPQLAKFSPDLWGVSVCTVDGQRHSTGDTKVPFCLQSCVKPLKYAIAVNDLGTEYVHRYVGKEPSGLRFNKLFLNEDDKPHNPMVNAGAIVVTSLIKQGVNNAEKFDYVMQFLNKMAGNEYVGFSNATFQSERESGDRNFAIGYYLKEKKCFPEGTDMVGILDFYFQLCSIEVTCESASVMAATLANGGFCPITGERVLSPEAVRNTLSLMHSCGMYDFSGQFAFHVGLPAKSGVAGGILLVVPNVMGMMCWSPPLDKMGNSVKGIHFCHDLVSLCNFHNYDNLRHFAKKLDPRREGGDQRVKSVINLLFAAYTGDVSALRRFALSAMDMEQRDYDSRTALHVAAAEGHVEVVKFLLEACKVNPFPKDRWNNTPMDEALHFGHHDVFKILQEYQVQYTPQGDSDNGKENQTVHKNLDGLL

On to `O=C1NCC2(CCN(CCc3ccccc3)CC2)O1`, for which the Potency entry in [1], in test [2] and in test [3] was “inactive” each time. Further, the result in test [4], in [5], in [6] and in test [7] was inactive.
Turning to `CCN(CC)CCNC(=O)c1ccc(N)cc1`, the Potency result in test [1], in test [2] and in [8] was “inactive” in each case. Also, the compound was classed as inactive in [4], in test [6] and in test [7].
With `O=C(O)c1cc(-c2ccccc2)nc2ccccc12`, the Potency result in [1] and in test [2] was “inactive” in each case.
For `O=C(O)CCc1nc(-c2ccccc2)c(-c2ccccc2)o1`, the Potency result in test [1], in [2] and in test [8] was “inactive” in each case. Also, the call in [4], in [5] and in test [7] was inactive.
As for `NCCS`, the Potency result in test [1], in test [2] and in [8] was “inactive” in each case. For the same compound, the result in [4], in test [5], in [6] and in test [7] was inactive.
Take `O=C(O)Cc1cccc2ccccc12`: the Potency entry in [1] and in test [2] was “inactive” throughout.
As to `CC(C)(C)c1ccc(C(O)CCCN2CCC(C(O)(c3ccccc3)c3ccccc3)CC2)cc1` (stereo unspecified), the Potency in [1] was 16.1 µM (active). For the same compound, the Potency entry in test [2] and in test [8] was “inactive” in each case. In addition, the call in [4], in [5] and in test [7] was inactive.
With `CCCCCN(C)CCC(O)(P(=O)(O)O)P(=O)(O)O`, the Potency entry in test [1], in [2], in [3] and in test [8] was “inactive” throughout. The compound was called inactive in test [4], in [5], in test [6] and in [7].
For `O=c1[nH]cnc2c1ncn2[C@H]1CC[C@@H](CO)O1`, the Potency result in [1], in test [2] and in test [3] was “inactive” in each case.
`CC(=O)c1ccc(S(=O)(=O)NC(=O)NC2CCCCC2)cc1`: the Potency result in test [1], in test [2] and in [8] was “inactive” in each case. The outcome in test [4], in test [5], in test [6] and in test [7] was inactive.
On to `CC(=O)CCCCn1c(=O)c2c(ncn2C)n(C)c1=O`, for which the Potency result in test [1], in test [2] and in test [8] was “inactive” each time. Further, the result in [4], in [5] and in test [6] was inactive.
Take `CC1(C)O[C@H]2C[C@@H]3[C@H]4CCC5=CC(=O)C=C[C@]5(C)[C@@]4(F)[C@@H](O)C[C@]3(C)[C@]2(C(=O)CO)O1`: the Potency result in [1], in test [2] and in test [3] was “inactive” each time.
For `Cc1cnc(C(=O)O)c[n+]1[O-]`, the Potency result in [1] and in test [2] was “inactive” each time.
As to `CCCNC(=O)NS(=O)(=O)c1ccc(Cl)cc1`, the Potency entry in [1], in test [2] and in [8] was “inactive” throughout. Also, the call in test [4], in test [5], in [6] and in test [7] was inactive.
Turning to `C[N+](C)(C)CCCCCC[N+](C)(C)C`, the Potency entry in test [1], in test [2] and in test [8] was “inactive” in each case. The result in test [4], in test [5], in test [6] and in test [7] was inactive.
Take `O=C1NC(=O)C(c2ccccc2)(c2ccccc2)N1`: the Potency entry in test [1], in test [2] and in [8] was “inactive” throughout. Besides, the compound was classed as inactive in test [4], in [5], in test [6] and in [7].
Regarding `CCCCC1C(=O)N(c2ccccc2)N(c2ccccc2)C1=O`, the Potency entry in test [1], in test [2] and in test [8] was “inactive” throughout. The result in test [4], in test [5], in [6] and in test [7] was inactive.
For `CCN1CCC[C@H]1CNC(=O)c1cc(S(N)(=O)=O)ccc1OC`, the Potency result in [1], in test [2] and in [8] was “inactive” in each case. In addition, the compound was called inactive in test [4], in test [5], in [6] and in test [7].
Turning to `CC(=O)N[C@@H](CS)C(=O)O`, the Potency entry in test [1], in test [2] and in test [8] was “inactive” throughout. For the same compound, the result in [4], in test [5], in [6] and in test [7] was inactive.
With `CCOC(=O)O[C@]1(C(=O)OCCl)CC[C@@H]2[C@H]3CCC4=CC(=O)C=C[C@]4(C)[C@@H]3[C@@H](O)C[C@@]21C`, the Potency entry in test [1], in test [2] and in [3] was “inactive” in each case.
With `CC1=C(/C=C/C(C)=C/C=C/C(C)=C/C(=O)Nc2ccc(O)cc2)C(C)(C)CCC1`, the Potency result in test [1] was “inactive”. In addition, the Potency was 4.05 µM (active) in test [2], 11.2 µM (active) in test [3], 12.6 µM (active) in test [8] and 20.9 µM (active) in test [9]. Moreover, the outcome in test [4], in [5], in [6], in test [7] and in test [10] was inactive.
`Cc1cccc(C)c1OCC(C)N` (stereo unspecified): the Potency entry in test [1], in [2] and in test [8] was “inactive” in each case. For the same compound, the outcome in [4], in [5], in test [6] and in [7] was inactive.
For the compound `CN(C)CCC(c1ccccc1)c1ccccn1` (stereo unspecified), the Potency result in test [1], in test [2] and in [8] was “inactive” throughout. Moreover, the call in test [4], in test [6] and in test [7] was inactive.
For `CCn1cc(C(=O)O)c(=O)c2ccc(C)nc21`, the Potency entry in test [1], in test [2] and in test [8] was “inactive” throughout. The compound was classed as inactive in [4], in [5] and in [7].
Consider `CCN(CC)CCOC(=O)c1ccc(N)cc1`, for which the Potency entry in [1], in [2] and in [8] was “inactive” throughout. The result in [4], in [5], in [6] and in [7] was inactive.
`COc1ccccc1N1CCN(CCCNc2cc(=O)n(C)c(=O)n2C)CC1`: the Potency result in [1], in test [2] and in test [8] was “inactive” throughout. Besides, the outcome in [4], in [5], in test [6] and in [7] was inactive.
With `C[C@@H](O)[C@H]1C(=O)N2C(C(=O)O)=C(S[C@@H]3CN[C@H](C(=O)N(C)C)C3)[C@H](C)[C@H]12`, the Potency result in test [1] and in test [2] was “inactive” each time.
`CC(C)NCC(O)COc1cccc2[nH]ccc12` (stereo unspecified): the Potency result in test [1], in test [2] and in test [8] was “inactive” each time. The compound was classed as inactive in [4], in test [5] and in test [7].
